ALOX12 inh – Primary qHTS assay for inhibitors of human arachidonate 12S-lipoxygenase (ALOX12): Round 2. Polyunsaturated fatty acid lipoxygenase ALOX12 (Homo sapiens), P18054. purified 12hLO, xylenol orange hydroperoxide absorbance. Potency, µM (series often up to 108 µM), inactives show at the top dose activity change, negative = inhibition, actives largely listed as inhibitors. 1.1% of 580,000 active; also: % is scaled to controls: 0 for no effect and ±100 for the full control effect
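Hydroperoxide product was detected by ferrous iron/xylenol orange as the 573 to 405 nm absorbance ratio. Arachidonic acid at 40 uM (final) was turned over for 30 min at room temperature by 150 nM human 12hLO, pH 7.0 Hepes buffer, after 15 min compound preincubation.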
GLP-1R inv ag – qHTS of GLP-1 Receptor Inverse Agonists (Inhibition Mode); Glucagon-like peptide 1 receptor (Homo sapiens), P43220; HEK293 GLP-1R CRE-luciferase, luminescence, 24 h; GLP-1R form is constitutively active; Potency, µM (series often up to 38.3 µM), inactives show at the highest dose activity change, negative = inhibition, usual class: inhibitors; 1.6% of 410,000 active; AID 624417, 2012; also: % is scaled to controls: 0 for no effect and ±100 for the full control effect; nearly all actives have a fitted effect of over 55% in size
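Inverse agonists were sought by their lowering of basal cAMP reporter luciferase output in HEK293 cells stably carrying constitutively active human GLP-1R, after 24 h compound treatment.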
GRP78 ERSR act – qHTS for Inducers of the Endoplasmic Reticulum Stress Response (ERSR) in Human Glioma: qHTS. U87-MG GRP78 promoter luciferase reporter, 16 h. Potency, µM, for inactives: at the highest dose activation, hits mostly activators. 0.02% of 420,000 active. AID 602332, 2012; also: series mostly up to about 76 µM; % of control where 0% means no effect; nearly all actives have a fitted effect of over 35% in size
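Stably transfected U87-MG human glioma cells carrying a GRP78-based luminescent sensor were seeded at 1000 cells/well, pin-dosed with compounds and incubated 16 h. Luciferase reagent was then added, and end-point luminescence was read after 10 min at room temperature.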
GLP-1R agonist – qHTS of GLP-1 Receptor Agonists; HEK293 GLP-1R CRE-luciferase, luminescence, 4-6 h; cells express a hypersensitive GLP-1R form; Potency, µM (highest dose often 45.6 µM), without a hit: top-dose activation, usual class: activators; 0.007% of 380,000 active; AID 624172, 2012; also: % of control where 0% means no effect
GLS inhibitor – qHTS for Inhibitors of Glutaminase (GLS). Potency, µM (top dose mostly 45.5 µM), without a hit: at the highest dose activity change, negative = inhibition, most hits filed as inhibitors. GLS enzymatic activity, qHTS titration. 0.21% of 410,000 active. Glutaminase kidney isoform, mitochondrial (Homo sapiens), O94925. AID 624170, 2012; also: % is scaled to controls: 0 for no effect and ±100 for the full control effect
Target sequence (O94925 whole entry, looked up, canonical isoform): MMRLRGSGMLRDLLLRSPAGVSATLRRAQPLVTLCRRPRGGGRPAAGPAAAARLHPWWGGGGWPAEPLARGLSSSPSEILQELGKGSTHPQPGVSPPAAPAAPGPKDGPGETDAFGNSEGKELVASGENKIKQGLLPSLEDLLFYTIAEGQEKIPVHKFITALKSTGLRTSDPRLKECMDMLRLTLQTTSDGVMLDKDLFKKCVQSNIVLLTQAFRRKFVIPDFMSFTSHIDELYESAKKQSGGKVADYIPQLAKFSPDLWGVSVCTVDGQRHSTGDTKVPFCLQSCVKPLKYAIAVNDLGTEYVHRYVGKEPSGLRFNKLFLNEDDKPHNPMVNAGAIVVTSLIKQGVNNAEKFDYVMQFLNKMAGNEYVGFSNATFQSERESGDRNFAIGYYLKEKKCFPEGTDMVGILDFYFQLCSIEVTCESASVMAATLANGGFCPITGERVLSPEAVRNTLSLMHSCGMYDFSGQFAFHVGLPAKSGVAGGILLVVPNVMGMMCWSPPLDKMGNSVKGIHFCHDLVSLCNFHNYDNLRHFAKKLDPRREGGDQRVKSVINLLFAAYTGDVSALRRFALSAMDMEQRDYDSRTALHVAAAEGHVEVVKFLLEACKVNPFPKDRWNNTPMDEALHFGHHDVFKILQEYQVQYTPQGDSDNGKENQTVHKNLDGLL
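Glutamate formation by hKGA was monitored fluorometrically using coupled glutamate oxidase, HRP and Amplex Red. Substrate was added as 1 mM L-glutamine solution; incubation was 30 min at RT after an initial read.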
PTHR1 agonist – qHTS for PTHR1 Agonists: Primary Screen | 0.075% of 410,000 active | Parathyroid hormone/parathyroid hormone-related peptide receptor (Homo sapiens), Q03431 | HEK293 GP2 PTHR1 cells, GloSensor cAMP luminescence, 1 h | Potency, µM (highest dose often 115 µM), inactives show top-dose activation, actives largely listed as activators; also: nearly all actives have a fitted effect of over 55% in size
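HEK-293-derived GP2 cells expressing PTHR1 and a GloSensor cAMP reporter, 3,000/well, plated overnight, given luciferin plus IBMX (each 0.5 mM as added) for 1 h at 37 °C, then compound for 1 h at 37 °C. Luminescence was read after 15 min at room temperature.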
Numbers without * were called inactive. Most compounds without a hit are left out; they make up all but 2.3% or so of the library. Calls follow the shape of the dose curve; as a rule, active = well fitted curve in the direction sought with a large enough effect; inconclusive = small, poorly fitted or top-dose-only effect, or another doubt; inactive = no such curve, though single readings can be large; an effect the other way counts as inactive or inconclusive. Potency is read from the fitted curve at half-maximal effect.

For CC(C)CNC(=O)C(Cc1ccccc1)NC(=O)c1ccccc1 (configuration not stated) the results were ALOX12 inh 48%.
S=c1[nH]nc(-c2ccc3ncccc3c2)n1-c1ccc2c(c1)OCCO2 was read as ALOX12 inh inconclusive, GLP-1R inv ag 58%, GRP78 ERSR act 7%, GLP-1R agonist 13%, GLS inhibitor 6.3µM* and PTHR1 agonist inactive.
`CCCCNc1c(-c2cccc(-c3ccc(OC)cc3)c2)nc2cc(C)ccn12` gave ALOX12 inh inconclusive, GLP-1R inv ag 11µM*, GRP78 ERSR act -7%, GLP-1R agonist -9%, GLS inhibitor 30% and PTHR1 agonist -93%.
`Cc1ccccc1N1CCN(Cc2c[nH]c3ccccc23)CC1` gave ALOX12 inh inconclusive, GLP-1R inv ag inconclusive, GRP78 ERSR act -4%, GLP-1R agonist -2%, GLS inhibitor 18% and PTHR1 agonist 4µM*.
For Cc1cccc(N2CCN(S(=O)(=O)c3ccc(-c4cnc(C5CC5)o4)cc3)CC2)c1C the results were ALOX12 inh inconclusive, GLP-1R inv ag 11µM*, GRP78 ERSR act -2%, GLS inhibitor -4% and PTHR1 agonist inactive.
Screening O=C(CNc1cccc(S(=O)(=O)N2CCCCC2)c1)Nc1ccc(C(F)(F)F)cc1 returned ALOX12 inh inconclusive, GLP-1R inv ag inconclusive, GRP78 ERSR act -5%, GLP-1R agonist 12%, GLS inhibitor 1% and PTHR1 agonist -33%.
Screening COc1ccc2c(c1)CCN=C2C[C@H]1CN(C(=O)c2ccc(C#N)cc2)CC[C@H]1CC(=O)O returned ALOX12 inh 63µM*.
For CCc1nnc(NS(=O)(=O)c2ccc(NC(=S)NC(=O)c3ccc(F)cc3)cc2)s1 the results were ALOX12 inh 22µM*, GLP-1R inv ag -15%, GRP78 ERSR act -1%, GLP-1R agonist -2%, GLS inhibitor 28% and PTHR1 agonist -28%.
For O=S(=O)(NC(c1ccccc1)c1ccccc1)c1cccc2nsnc12 the results were ALOX12 inh 11µM*.
Screening Oc1ccc(/C=N/Nc2ccccc2)cc1 returned ALOX12 inh inconclusive, GLP-1R inv ag inconclusive, GRP78 ERSR act 0%, GLP-1R agonist 4%, GLS inhibitor -20% and PTHR1 agonist inactive.
Screening O=C(O)CN1C(=O)/C(=C\c2cccc(OCc3ccccc3F)c2)SC1=S returned ALOX12 inh 40µM*, GLP-1R inv ag 7%, GRP78 ERSR act 0%, GLP-1R agonist inconclusive, GLS inhibitor 20% and PTHR1 agonist -3%.
CC1(CC(=O)N/N=C/c2cc(Br)c(O)cc2O)OCCO1 was read as ALOX12 inh 10%, GLP-1R inv ag 38%, GRP78 ERSR act 0%, GLP-1R agonist -11%, GLS inhibitor 10µM* and PTHR1 agonist inconclusive.
O=C(c1cc(-c2ccc(O)cc2)on1)N1CCCCCC1 was read as ALOX12 inh 6%, GLP-1R inv ag -27%, GRP78 ERSR act -1%, GLP-1R agonist 19%, GLS inhibitor -7% and PTHR1 agonist -10%.
`O=C(O)c1cc(O)c2c(c1)C(=O)c1cccc(O)c1C2=O` gave ALOX12 inh inconclusive, GLP-1R inv ag -15%, GRP78 ERSR act -2%, GLP-1R agonist 9%, GLS inhibitor 22µM* and PTHR1 agonist 4%.
CN1CCN(C(CNC(=O)Nc2ccc(Cl)cc2)c2ccc(F)cc2)CC1 (configuration not stated) was read as ALOX12 inh inconclusive, GLP-1R inv ag inconclusive, GRP78 ERSR act 2%, GLP-1R agonist 11%, GLS inhibitor -12% and PTHR1 agonist inactive.
CC(=O)NS(=O)(=O)c1ccc(N=c2ssc3c2-c2ccc(C)cc2NC3(C)C)cc1 was read as ALOX12 inh 16µM*, GLP-1R inv ag inconclusive, GRP78 ERSR act 0%, GLP-1R agonist 0%, GLS inhibitor -6% and PTHR1 agonist -97%.
Screening O=c1c2cnc(N3CCCCC3)nc2ccn1-c1ccc(F)cc1 returned ALOX12 inh 16%.
For CCOP(=O)(OCC)c1nc(Cc2ccc(Cl)cc2)oc1NCc1ccco1 the results were ALOX12 inh -3%.
Cc1ccc(NC(=O)c2sc3nc(N4CCOCC4)c4c(c3c2N)CC(C)(C)OC4)cc1 was read as ALOX12 inh -22%, GLP-1R inv ag 8%, GRP78 ERSR act -4%, GLP-1R agonist 7%, GLS inhibitor 7% and PTHR1 agonist inactive.
Screening S=C1NC[C@H](Cc2ccccc2)N1CC1CCN(CCCC2CCCC2)CC1 returned ALOX12 inh -18%, GLP-1R inv ag inconclusive, GRP78 ERSR act -1%, GLP-1R agonist -4%, GLS inhibitor 5% and PTHR1 agonist -41%.
COc1ccc(-c2csc(N(CCCN(C)C)C(=O)c3ccc(C)cc3)n2)cc1 was read as ALOX12 inh -10%, GLP-1R inv ag 4µM*, GRP78 ERSR act -1%, GLP-1R agonist 2%, GLS inhibitor 2% and PTHR1 agonist -22%.
`Cc1ccc(-c2[nH]c(-c3ccc(F)cc3)nc2SCC(=O)Nc2nccs2)cc1` gave ALOX12 inh 8%.
Screening Cc1cccc(/C=C/c2onc(C)c2S(=O)(=O)N2CCC(C(=O)N3CCCCCC3)CC2)c1 returned ALOX12 inh -19%, GLP-1R inv ag 2.8µM*, GRP78 ERSR act -1%, GLP-1R agonist -4%, GLS inhibitor -3% and PTHR1 agonist -24%.
`O=S(=O)(Nc1cccc2c1CCCC2)c1cc(F)ccc1F` gave ALOX12 inh -1%.
Screening Cc1ccc(C)c(S(=O)(=O)Nc2nc3ccccc3nc2NCc2ccccc2)c1 returned ALOX12 inh -39%.
